Where “and” joins values, the source holds several entries; their conditions need not be identical. Identical values can stand only once. Hit rate of the full screen: of about 120,000 compounds, about 5,300 (4.4%) were called active. Not shown: some 22% with an inconclusive outcome. Calls come from the whole dose curve; as a rule, active = well fitted inhibition curve with a large enough effect; inconclusive = small, poorly fitted or top-dose-only effect; inactive = no such curve, though single readings can be large or run the other way. The list comes from a sample in which actives are over-represented; it also holds similar structures and randomly drawn compounds. Where a structure was tested more than once in an assay, its records may differ in their call.
Assay: qHTS Primary assay for Inhibitors of Plasmodium falciparum Dd2 growth in vitro; note: nearly all actives have a fitted effect of over 65% in size;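 for activity, negative = inhibition: plate controls were DMSO vehicle for no effect and reference drug for full effect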
Details: P. falciparum Dd2 growth, SYBR Green, 72 h; series mostly up to 28.9 µM; activity, negative = inhibition: at the top concentration
How it was run: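 Readout: SYBR Green fluorescence, 485 nm excitation, 535 nm emission, after ~16 h lysis at 37C. Before that, Dd2-infected red cells (2.5% hematocrit) grew 72 h with compound, 29 uM top final concentration.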
Potency is the fitted concentration of half-maximal effect.

Row | Structure (SMILES) | outcome | Potency | activity, negative = inhibition
1 | CCOc1ccccc1NC(=O)Cn1c(=O)n(Cc2ccccc2)c(=O)c2c(C)c(C(=O)N(C)C)sc21 | – | 3.16 µM (active) | –
2 | CCOc1cc(C2C(C(=O)Nc3ccc(OC)cc3)=C(C)Nc3nc(SC)nn32)ccc1O (stereo not drawn) | – | – | 7.6% (inactive)
3 | O=C1Nc2ccccc2CC12CCCN2Cc1ccccc1 (stereo not drawn) | – | 10 µM (active) | –
4 | CCc1ccc(NC(=O)c2cnc3c(-c4ccccc4)c(C)nn3c2C)cc1 | – | – | 28.5% (inactive)
5 | CCOc1ccc(C2C(C(=O)Nc3ccc(Cl)cc3)=C(C)Nc3nc(C(F)(F)F)nn32)cc1 (stereo not drawn) | – | 2.82 µM (active) | –
6 | CC(C)c1ccc(NC(=O)c2cc(S(=O)(=O)N3CCc4ccccc4C3)ccc2F)cc1 | – | – | 29.4% (inactive)
7 | Cc1cccc(C(=O)N2CCC(Oc3ccc(-c4noc(C(C)C)n4)cc3)C2)c1 (stereo not drawn) | – | – | 27.3% [at 5.79 µM] (inactive)
8 | CCOc1ccc(C(=O)/C=C/c2cn(CC(O)CN3CCCCCC3)c3ccccc23)cc1 (stereo not drawn) | – | 12.6 µM (active) | –
9 | CCOc1ccccc1NC(=O)Cn1nnc(C(=O)Nc2ccc(C)c(C)c2)c1N | – | – | -8.19% (inactive)
10 | CC(=O)c1c(C)nn(CC(=O)N2C[C@H](O)[C@@H](N3CCC(O)CC3)C2)c1C | – | – | 11% (inactive)
11 | CNC(=O)[C@@H]1CN(C(=O)Cc2cccnc2)C[C@H]1COC | – | – | 22.4% (inactive)
12 | COc1ccc(-c2cc(-c3cccc4[nH]ncc34)cn3cncc23)cn1 | – | 3.98 µM (active) | –
13 | Cc1ccc([C@@H]2CN(Cc3ncc[nH]3)[C@@H]3C4CCN(CC4)[C@@H]32)cc1 | – | – | -2.87% (inactive)
14 | COc1ccc(C(=O)N2CCCC3(C2)C(=NC2CCCC2)NC(=O)N3c2cc(F)cc(F)c2)cc1 (stereo not drawn) | – | – | -18.2% (inactive)
15 | COc1ccc(C2Cn3nnc(-c4nc(-c5ccc(OC(C)C)cc5)no4)c3CO2)cc1 (stereo not drawn) | inactive | – | –
16 | O=C(c1ccccn1)N1C[C@@H]2OCC(=O)N(CC3CC3)[C@@H]2C1 | – | – | 0.941% [at 44.1 µM] (inactive)
17 | O=C1Cc2c(-c3ccc(CO)cc3)n[nH]c2CN1CC1CCOCC1 | – | – | 6.98% [at 44.1 µM] (inactive)
18 | O=c1[nH]c(N2CCOCC2)nc2c1CCN(Cc1cccc(F)c1)CC2 | inactive [at 5.79 µM] | – | –
19 | CC1=C[C@@H](CNS(C)(=O)=O)[C@H](C(C)C)C[C@H]1Cc1nc2ccccc2[nH]1 | – | – | -20.9% [at 44.1 µM] (inactive)
20 | CCOc1ccc2c(n1)CCN(C(=O)c1ccccc1C)C2 | – | – | 23.4% (inactive)
21 | O=C(Cc1ccc(Oc2ccccc2)cc1)N1CC(COc2ccccc2)C2(C1)CN(C(=O)c1cn[nH]c1)C2 (stereo not drawn) | – | – | -2.51% (inactive)

Row | Structure (SMILES) | outcome | Potency | activity, negative = inhibition
22 | O=C(CC1CC1)N1C[C@H]2OC(=O)N(CCc3cccc(Cl)c3)[C@H]2C1 | – | – | 2.24% (inactive)
23 | COc1ccc(N2CCN(C(=O)c3cn(C)c4ccc(S(=O)(=O)N5CCOCC5)cc4c3=O)CC2)cc1 | inactive | – | –
24 | COc1cccc(-c2nc(CS(=O)(=O)CC(=O)N3CCN(c4cc(C)ccc4C)CC3)c(C)o2)c1 | – | – | 3.78% (inactive)
25 | COc1ccccc1C(=O)NCc1ccnc2[nH]ccc12 | – | – | -1.5% [at 44.1 µM] (inactive)
26 | Cc1nc(N(C)C)ncc1C(=O)N[C@@H]1CCOC[C@H]1Oc1ccccn1 | – | – | -2.13% (inactive)
27 | Cc1nn2c(c1-c1ccccc1-c1ccccc1)N(C(=O)CN1CCOCC1)CCC2 | inactive; activator; fitted 1.5849 uM [at 44.1 µM] | – | –
28 | COc1ccc([C@H]2C[C@@H](O)[C@@H](O)[C@@H]2NC(=O)c2ccccc2)cc1 | – | – | -24.6% [at 44.1 µM] (inactive)
29 | CS(=O)(=O)Cc1ccc(-c2cccc(OCc3ccccc3F)c2)nc1 | – | – | 15.8% (inactive)
30 | O=C(c1n[nH]c(=O)c2ccccc12)N1CC2CC(C1)[C@H]1CCCC(=O)N1C2 (stereo partly drawn) | inactive | – | –
31 | Cc1ccc(CNC(=O)CCc2c(C)nc3c(c(C)nn3-c3ccccc3)c2C)cc1 | – | – | -16.4% (inactive)
32 | COc1ccc(CNC(=O)Cn2cccc2-c2nc(-c3ccc(F)cc3)no2)cc1 | – | – | 47.4% (inactive)
33 | O=C(c1ccccn1)N1CCC(N(C(=O)NCCc2ccccc2)C2CCOCC2)CC1 | – | – | -16% (inactive)
34 | O=C(NCc1ccco1)N1CC2CC(C1)[C@H]1CCCC(=O)N1C2 (stereo partly drawn) | inactive | – | –
35 | CS(=O)(=O)N1CCCN(C(=O)Cc2cccc(F)c2)CCNC(=O)CC1c1ccccc1 (stereo not drawn) | – | – | -1.53% (inactive)
36 | Cn1cncc1-c1nnc([C@H]2CCN(CC3CC3)C2)o1 | – | – | -3.46% [at 44.1 µM] (inactive)
37 | Cc1ccc(CN2CCCC23Cc2ccccc2CNC3=O)cc1C (stereo not drawn) | – | – | -14% (inactive)
38 | Fc1ccc(-c2cc(NC3CCCC3)nc3[nH]ccc23)nc1 | inactive | – | –
39 | COCCn1nc2n(c1=O)CCN(C(=O)c1ccco1)CC2 | inactive | – | –
40 | COc1ccc(C(=O)NC2CCN(c3cc(-c4cccs4)[nH]n3)C2)cc1F (stereo not drawn) | inactive | – | –
41 | Cc1ccc(Cl)cc1N1CCN(C(=O)c2cccn3c(=O)c4cc(Cl)ccc4nc23)CC1 | – | – | 8.94% (inactive)
42 | Cc1nnc2n1CCC(NC(=O)c1cc(CN3CCOCC3)on1)CC2 (stereo not drawn) | – | – | 60% (inactive)

Row | Structure (SMILES) | outcome | Potency | activity, negative = inhibition
43 | CCC(CC)C(=O)N1CCC(N2CCCC(C(=O)NCc3ccccc3)C2)CC1 (stereo not drawn) | – | 10 µM (active) | –
44 | COc1ccc(-c2cc(-c3cnc4[nH]ccc4c3)cn3cncc23)cn1 | – | 4.47 µM (active) | –
45 | O=C(c1nc(-c2cccnc2)c2cnccn12)N1CCN(c2ncccn2)CC1 | inactive | – | –
46 | CC(=O)c1ccc(NC(=O)c2nc3nc(C)cc(C(F)F)n3n2)cc1 | inactive | – | –
47 | CN(C)C[C@H]1C[C@@H](CO)CN(C(=O)CCc2ccncc2)C1 | – | – | 7.96% (inactive)
48 | CCc1ccc(NC(=O)c2sc3nc4c(cc3c2N)CN(CC)CC4)cc1 | – | 11.2 µM (active) | –
49 | COCC(=O)NC1CCN(c2ccc(C)cc2)C1=O (stereo not drawn) | – | – | -4.4% (inactive)
50 | CN1c2cc(C(=O)Nc3ccc(F)c(F)c3)ccc2C(=O)N2CCCCCC21 (stereo not drawn) | – | – | -20.7% (inactive)
51 | CCOc1ccc(NC(=O)Cn2c(-c3ccc(F)cc3)nc(C)cc2=O)cc1 | – | – | -11.4% (inactive)
52 | COc1ccc(C(=O)N[C@H](c2cnn(C)c2)C2CC(O)C2)c(F)c1F (stereo partly drawn) | inactive | – | –
53 | Cc1cccc(C)c1-c1nc(C(=O)N2CCN(c3ncccn3)CC2)n2ccccc12 | – | inactive and 12.6 µM (active) | –
54 | CCCNc1cc(N2CCC(CCC(=O)Nc3ccc(C)cc3)CC2)ncn1 | – | 12.6 µM (active) | –
55 | Cc1ccc(CCNC(=O)c2ccc3c(c2)nc2n3CCC(C)C2)cc1 (stereo not drawn) | – | – | 9.74% (inactive)
56 | O=C(NCc1ccco1)[C@@H]1Cc2nc[nH]c2CN1CCCc1ccccc1 | – | 7.94 µM (active) | –
57 | COc1cccc(CCC(=O)N2CCCC2c2nc(C3CCOCC3)no2)c1 (stereo not drawn) | – | – | -2.39% (inactive)
58 | Cn1cc(-c2ccccc2)cc1C(=O)NCc1ccc(N2CCOCC2)cc1 | inactive | – | –
59 | CN(C)C(=O)c1nc(-c2cccnc2)c2ccccn12 | inactive | – | –
60 | Cc1cccc(C)c1-n1ncc(C(=O)NCCCN2CCCCC2)c1C1CCN(C(=O)OC(C)(C)C)CC1 | – | 8.91 µM (active) | –
61 | Cc1cccc(-n2ncc(C(=O)N3CCc4ccccc4C3)c2C2CCN(C(=O)OC(C)(C)C)CC2)c1 | inactive | – | –
62 | CC[C@@]1(C(=O)O)C[C@H](C(=O)NCCCO)[C@H](c2ccc(OC)cc2)N1C | – | – | -0.459% (inactive)
63 | Cn1ccnc1C(=O)N1CCCCCCNC(=O)[C@@H]2CCCC[C@@H]21 | – | – | -9.02% (inactive)

Reference: PubChem BioAssay AID1347417 (National Center for Advancing Translational Sciences (NCATS), 2020)
